Data: PubChem BioAssay (NCATS)
Several values for one entry are separate records, joined by “and”; a condition that tells them apart may be missing. Equal entries are not always repeated. Results filed as inconclusive are left out. Activity calls are given as the source filed them. Calls follow the shape of the dose curve; as a rule, active = well fitted activation curve with a large enough effect; inconclusive = small, poorly fitted or top-dose-only effect; inactive = flat fitted curve, though single readings scatter.

Experiment: Cellular Toxicity (caspase-3) H-4-II-E (AID 663);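 also: cells exposed to compound for 16 hr before readout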
Conditions: H-4-II-E rat hepatoma, scaled: DMSO 0%, 100 µM tamoxifen 100%; at 92.2 µM (top of the series)
Outline: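 Apoptosis induction is scored as increased luminescence from caspase 3/7 substrate cleavage in rat hepatoma H-4-II-E cells exposed to compound for 16 hr. Activity is scaled between DMSO and 100 uM tamoxifen.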
For c1ccc2c(c1)Nc1ccccc1S2, the caspase-3 activation was -0.251% (inactive). In the case of CNCC(O)c1ccc(O)cc1 (stereo not given), the caspase-3 activation was -0.124% (inactive). For Oc1cccc2cccnc12, the caspase-3 activation was 5.58% (inactive) and 5.31% (inactive). For OCCOc1ccccc1, the caspase-3 activation was -1.74% (inactive). For NCC(O)c1ccc(O)cc1 (stereo not given), the caspase-3 activation was -0.161% (inactive). With CCOP(=S)(OCC)Oc1cc(C)nc(C(C)C)n1 the caspase-3 activation was -0.387% (inactive). With N[C@@H](Cc1ccc(N(CCCl)CCCl)cc1)C(=O)O the caspase-3 activation was 116% (active). In the case of Oc1ccccc1-c1ccccc1, the caspase-3 activation was -0.124% (inactive). For Oc1ccc(Cl)cc1Cc1ccccc1, the caspase-3 activation was 2.16% (inactive). For CCCC(C)(COC(N)=O)COC(=O)NC(C)C (stereo not given), the caspase-3 activation was 0.766% (inactive).

Experiment: Cellular Toxicity (caspase-3) Hek293 (AID 664);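 also: cells exposed to compound for 16 h at 37 °C before readout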
Conditions: HEK293 caspase-3 activation, DMSO = 0%, 100 µM tamoxifen = 100%; series mostly up to 92.2 µM; caspase-3 activation: at the top concentration
Outline: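 Activation of caspase-3/7 is measured as increased luminescence from cleaved peptide-aminoluciferin substrate in HEK293 cells treated 16 hours at 37 °C. AC50 values come from Hill-equation fits of concentration-response data.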
For c1ccc2c(c1)Nc1ccccc1S2, the “caspase-3 activation” value was -1.38% (inactive). In the case of CNCC(O)c1ccc(O)cc1 (stereo not given), the “caspase-3 activation” value was 0.01% (inactive). With Oc1cccc2cccnc12 the outcome was “inactive”. For OCCOc1ccccc1, the “caspase-3 activation” value was -0.538% (inactive). In the case of NCC(O)c1ccc(O)cc1 (stereo not given), the “caspase-3 activation” value was -2.06% (inactive). In the case of CCOP(=S)(OCC)Oc1cc(C)nc(C(C)C)n1, the “caspase-3 activation” value was 0.306% (inactive). In the case of N[C@@H](Cc1ccc(N(CCCl)CCCl)cc1)C(=O)O, the “caspase-3 activation” value was -1.7% (inactive). In the case of Oc1ccccc1-c1ccccc1, the “caspase-3 activation” value was 2.45% (inactive). For Oc1ccc(Cl)cc1Cc1ccccc1, the “caspase-3 activation” value was 23.3% (inactive). In the case of CCCC(C)(COC(N)=O)COC(=O)NC(C)C (stereo not given), the “caspase-3 activation” value was 5.42% (inactive).
